Compound activity as filed in PubChem.
SARS PLP yeast: qHTS of Yeast-based Assay for SARS-CoV PLP; hit rate 0.19% among 330,000; S. cerevisiae expressing SARS-CoV PLpro, growth rescue; AID 485353, 2010; Potency, µM (series often up to 32.9 µM), for the others: at the top dose activity, positive = growth rescue, actives largely listed as activators; calls by dose curve; note: potency is the fitted concentration of half-maximal effect; 0% is about no effect; nearly all actives have a fitted effect of over 55% in size
LASV entry inh: qHTS for Inhibitors of binding or entry into cells for Lassa Virus. Lassa virus pseudotype entry inhibition, cell reporter. Potency, µM (top dose mostly 37.9 µM), for the others: top-dose activity change, negative = inhibition, most hits filed as inhibitors. hit rate 1.2% among 300,000; calls by dose curve; tested in HEK293 cells; note: potency is the fitted concentration of half-maximal effect; % is set by controls: 0 for no effect and ±100 for the full control effect; nearly all actives have a fitted effect of over 50% in size
MARV entry inh: qHTS for inhibitors of binding or entry into cells for Marburg Virus; hit rate 1.8% among 300,000; AID 540276, 2011; Potency, µM (doses to about 37.8 µM), for the others: at the highest dose activity change, negative = inhibition, actives largely listed as inhibitors; Marburg virus pseudotyped entry inhibition, cell reporter; calls by dose curve; tested in HEK293 cells; note: potency is the fitted concentration of half-maximal effect; % is set by controls: 0 for no effect and ±100 for the full control effect
HCV inhibitor: qHTS Assay for Inhibitors of Hepatitis C Virus (HCV); Huh7.5.1 HCVcc-Cre infection, luciferase reporter, 44 h; hit rate 3.4% among 340,000; Potency, µM (top dose mostly 41.8 µM), for inactives: at the highest dose activity change, negative = inhibition, usual class: inhibitors; active = well fitted inhibition curve with a large enough effect; inconclusive = small, poorly fitted or top-dose-only effect, or another doubt; inactive = no such curve, though single readings can be large or run the other way; note: potency is the fitted concentration of half-maximal effect; % is set by controls: 0 for no effect and ±100 for the full control effect
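HCVcc-Cre virus at an moi near 0.5 was added right after compound to cells cultured 4 h from seeding (1,000 cells/well). Luciferase activity was determined 44 h later, 15 min after substrate addition at RT.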
FMDV antiviral: High Throughput Screening for Foot and Mouth Disease Virus Antivirals; AID 1159524, 2015; hit rate 1.2% among 410,000; Potency, µM (top dose mostly 57.9 µM), for inactives: at the top dose activity change, negative = inhibition, usual class: inhibitors; FMDV antiviral cell-based qHTS; calls by dose curve; tested in HEK293T cells; note: read-out not given here; potency is the fitted concentration of half-maximal effect; % is set by controls: 0 for no effect and ±100 for the full control effect; nearly all actives have a fitted effect of over 45% in size
HCMV antiviral: qHTS Assay for inhibitors of the human cytomegalovirus (HCMV). HFF cells, HCMV-luciferase reporter, 72 h; hits give low values. activity change, negative = inhibition, % at 57.5 µM. hit rate 4.5% among 410,000; in the data active = activity change below about -60%; inconclusive = no clear call, values can overlap the other calls; inactive = above about -39%; note: % is set by controls: 0 for no effect and ±100 for the full control effect
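Two-dose cell screen: HFF monolayers treated with compounds and infected with luciferase-expressing HCMV at 1 PFU/cell, 72 h at 37C, then lysed for luciferase measurement.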
An asterisk follows results filed as active; ! = a repeat was not active; [ ] = another dose, or the depositor's remark. Rows were chosen to be rich in hits. Some 8% of all compounds tested hit in one or more screens of this group.

`C[C@@H]1[C@@H](c2ccccc2)Nc2ccc(Br)cc2[C@H]1NC(=O)OCc1ccccc1` gave HCMV antiviral -34.
`Cc1ccc(C(=O)Nc2ccc3c(c2)OCCO3)cc1` gave SARS PLP yeast -8%, LASV entry inh 2.8µM*, MARV entry inh inconclusive, HCV inhibitor 0%, FMDV antiviral inconclusive and HCMV antiviral inconclusive.
O=C(NC12CC3CC(CC(C3)C1)C2)N1CCN(c2nc(-c3ccccc3)cs2)CC1 was read as SARS PLP yeast -1%, LASV entry inh inconclusive, MARV entry inh inconclusive, HCV inhibitor -24%, FMDV antiviral 25µM* and HCMV antiviral -17.
CC(=O)N1c2ccccc2C(C)(c2ccc(C)cc2)CC1(C)C (stereo not given) was read as LASV entry inh 21%[46.1 µM], MARV entry inh -28%[46.1 µM], FMDV antiviral inconclusive and HCMV antiviral 1.
CN(C)CC(=O)N1[C@@H]2c3ccc(C4=CCCCC4)c(=O)n3C[C@H]1[C@H](CO)[C@H]2C(=O)NCC1CC1 was read as HCMV antiviral -16.
N/C(=N\OC(=O)N1CCOCC1)c1ccc(Br)cc1 was read as SARS PLP yeast -2%, HCV inhibitor inconclusive, FMDV antiviral 26% and HCMV antiviral -76*.
For Cc1cccc(-c2cc(C(=O)Nc3ccc4c(c3)OCCO4)c3ccccc3n2)c1 the results were SARS PLP yeast -12%, LASV entry inh -24%, MARV entry inh -29%, HCV inhibitor inconclusive, FMDV antiviral 0% and HCMV antiviral -37.
Screening N#Cc1ccccc1COC(=O)c1ccc(Br)o1 returned SARS PLP yeast -22%, LASV entry inh inconclusive, MARV entry inh -16%[46.1 µM], HCV inhibitor 2%, FMDV antiviral 26% and HCMV antiviral -35.
`COc1cccc(C(=O)Cn2c(Br)nc3c2c(=O)n(C)c(=O)n3C)c1` gave SARS PLP yeast 8%, LASV entry inh -5%, MARV entry inh 7%, HCV inhibitor -20%, FMDV antiviral -13% and HCMV antiviral -37.
For O=C(Nc1ccc(F)c(F)c1)c1ccc(F)c(S(=O)(=O)N2CCC3(CC2)OCCO3)c1 the results were SARS PLP yeast 2%, LASV entry inh inconclusive, MARV entry inh inconclusive, HCV inhibitor 13µM*, FMDV antiviral inconclusive and HCMV antiviral -82*!.
COc1ccccc1N1CCN(C(=O)CSc2ccccc2)CC1 was read as SARS PLP yeast 11%, LASV entry inh -3%, MARV entry inh -5%, HCV inhibitor 6%, FMDV antiviral -7% and HCMV antiviral 114.
Screening CN1CCN(C(=O)/C=C/c2cn(-c3ccccc3)nc2-c2ccc3c(c2)OCCO3)CC1 returned SARS PLP yeast 0%, LASV entry inh inconclusive, MARV entry inh 21µM*, HCV inhibitor inconclusive, FMDV antiviral 24% and HCMV antiviral -11.
COc1ccc(-c2nc3n(n2)C(=O)C[C@@H](c2ccco2)S3)cc1 was read as MARV entry inh 10%.
COc1ccc(C(NC(=O)c2c(F)c(F)c(F)c(F)c2F)c2ccccc2)cc1 (stereo not given) was read as SARS PLP yeast -49%, LASV entry inh 22µM*, MARV entry inh inconclusive, HCV inhibitor inconclusive, FMDV antiviral inconclusive and HCMV antiviral 3.
CNc1snc(C)c1C(=O)OCC(=O)c1ccc(Cl)cc1 was read as SARS PLP yeast -20%, HCV inhibitor inconclusive, FMDV antiviral inconclusive and HCMV antiviral 0.
Cc1nc(C(F)(F)F)ccc1C(=O)N1CCC1(C)C(=O)NS(=O)(=O)c1c(C)noc1C (stereo not given) was read as FMDV antiviral -13% and HCMV antiviral -9.
Cc1ccccc1CN1C[C@@H]2C[C@@H](c3cn[nH]c3-c3ccccc3)N3CCC[C@@]23C1=O was read as SARS PLP yeast 1%, LASV entry inh inconclusive, MARV entry inh inconclusive, HCV inhibitor 13µM*, FMDV antiviral 10% and HCMV antiviral -66*.
For Nc1ncc(-c2ccccc2)c(-c2ccc(O)cc2O)n1 the results were SARS PLP yeast 3%, LASV entry inh 5%[46.1 µM], MARV entry inh inconclusive, HCV inhibitor inconclusive, FMDV antiviral inconclusive and HCMV antiviral -61*.
For Cc1noc(C)c1C(=O)N1CCCC(N2CCN(c3cccc(C(F)(F)F)c3)CC2)C1 (stereo not given) the results were SARS PLP yeast -1%, HCV inhibitor -13%, FMDV antiviral 5% and HCMV antiviral -2.
`O=C(N/N=C\c1cccc(OC(=O)c2ccco2)c1)c1ccc2c(c1)OCO2` gave SARS PLP yeast 27%, LASV entry inh 15µM*, MARV entry inh inconclusive, HCV inhibitor 4%, FMDV antiviral inconclusive and HCMV antiviral 16.
`Cc1cccc(C)c1NC(=S)NCCSc1ccc(Cl)cc1` gave SARS PLP yeast -14%, LASV entry inh inconclusive, MARV entry inh inconclusive, HCV inhibitor 10µM*, FMDV antiviral 1% and HCMV antiviral inconclusive.
Screening COc1ccc(CNC(=O)N2CCN(S(=O)(=O)c3ccc(C)cc3C)CC2)cc1 returned SARS PLP yeast -3%, LASV entry inh -12%, MARV entry inh -23%, HCV inhibitor inconclusive, FMDV antiviral -6% and HCMV antiviral 29.
For Cc1ccc(NC(=O)NCC2CCN(Cc3cccc(Cl)c3)CC2)c(Cl)c1 the results were SARS PLP yeast 0%, HCV inhibitor 13µM*, FMDV antiviral -18% and HCMV antiviral -66*.
CCCOc1ccc(Cn2c(=O)oc3ccc(C)cc32)cc1 was read as SARS PLP yeast 3%, HCV inhibitor -14%, FMDV antiviral -5% and HCMV antiviral 9.
COC(=O)c1ccc(/C=C/c2ccc3cccc(OC)c3n2)cc1 was read as SARS PLP yeast -22%, LASV entry inh -1%, MARV entry inh -29%, HCV inhibitor 8%, FMDV antiviral inconclusive and HCMV antiviral 0.
For COc1ccc(C(=O)Oc2cc(-c3ccc(OC)c(OC)c3)cc(=O)c3c(C)oc(C)c23)cc1 the results were LASV entry inh -25%[46.1 µM], MARV entry inh 0%[46.1 µM], FMDV antiviral -12% and HCMV antiviral 6.
Screening c1ccc(CN2CCN(C3CCCSc4ccccc43)CC2)cc1 (stereo not given) returned LASV entry inh inconclusive, MARV entry inh 16µM*, HCV inhibitor 0%, FMDV antiviral inconclusive and HCMV antiviral 28.
Screening O=C(O)CCSc1nnc(COc2cccc3ccccc23)n1-c1cccc(Cl)c1 returned SARS PLP yeast -1%, LASV entry inh 12%[46.1 µM], MARV entry inh inconclusive, HCV inhibitor 10%, FMDV antiviral 6% and HCMV antiviral -99*.
`CCC(=O)Nc1ccc(S(=O)(=O)N2CCc3ccccc32)cc1` gave SARS PLP yeast -7%, HCV inhibitor -15%, FMDV antiviral inconclusive and HCMV antiviral -23.
Cc1cc(C(=O)CSc2nnc(-c3cccc(F)c3)n2N)c(C)n1Cc1ccc2c(c1)OCO2 was read as SARS PLP yeast -5%, LASV entry inh -27%, MARV entry inh inconclusive, HCV inhibitor 13µM*, FMDV antiviral inconclusive and HCMV antiviral -84*.
CCCCCOc1ccc(NC(=O)Cn2c(-c3cncs3)nc3ccccc32)cc1 was read as LASV entry inh 10%[46.1 µM], MARV entry inh -8%[46.1 µM], FMDV antiviral -8% and HCMV antiviral -64*.
`CC(C)C(NC(=O)c1ccoc1)c1nnc2n1CCN(C(=O)/C=C/c1ccc(F)cc1)CC2` (stereo not given) gave FMDV antiviral -6%.
